Screens (PubChem BioAssay)
Shown are actives, neighbours in structure and some others; about 4.8% of the full set was active somewhere.
ssDAF12 agonist: activators of S. stercoralis DAF-12 nuclear receptor; HEK293 ssDAF-12/GRIP1 lit1-tk-luc reporter, luminescence; % of 3 µM dafachronic acid response; activation, % at 6.8 µM; AID 652126; hit rate 1% among 370,000;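 active means activation above the mean over all tested compounds plus 3 SD, cut at about 0.9% in these data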
DAX1 inh-1: inhibits human nuclear receptor DAX1 | P51843 | HEK293 Gal4-DAX1 luciferase reporter, luminescence | inhibition, % at 6.75 µM | hit rate 0.99% among 340,000;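 active means inhibition above the mean over all tested compounds plus 3 SD, cut at about 4.2% in these data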;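 further: inhibition shows as a rise in luminescence from relieved DAX1 repression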
Target sequence (P51843 207-470 limits assumed): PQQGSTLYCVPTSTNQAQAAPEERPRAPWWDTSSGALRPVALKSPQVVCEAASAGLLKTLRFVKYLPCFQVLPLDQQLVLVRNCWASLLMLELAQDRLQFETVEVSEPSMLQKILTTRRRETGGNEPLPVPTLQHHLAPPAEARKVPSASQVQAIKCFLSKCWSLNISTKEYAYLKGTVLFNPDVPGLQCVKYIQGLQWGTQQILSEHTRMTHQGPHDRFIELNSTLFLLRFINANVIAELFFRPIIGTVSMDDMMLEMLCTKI
SMARCA2 act: increases SMARCA2 function in MMTV reporter cells; activation, % at 9.1 µM; hit rate 1% among 370,000; MG213 cells, MMTV-luciferase reporter, dexamethasone, overnight; in the data active means activation above about 7.8%
DAX1 inh-2: blocks DAX1 repression of SF-1 activated StAR promoter. hit rate 1.1% among 370,000. HEK293T StAR-luciferase reporter, SF-1/DAX-1 repression relief. AID 652010. inhibition, % at 6.8 µM;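 active means inhibition above the mean over all tested compounds plus 3 SD, cut at about 3.6% in these data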;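 further: higher inhibition means more luminescence from relief of DAX-1 repression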
hgDAF12 agonist: hgDAF-12 agonism, primary luciferase screen. HEK293 GAL4-hgDAF12 UAS-luciferase reporter, agonist luminescence; normalized to butyrate control. activation, % at 6.8 µM. hit rate 1.8% among 370,000. AID 687014;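 active means activation above a cutoff set at the mean of all screened compounds plus 3 SD, cut at about 10% in these data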
hcDAF-12 act: activators of H. contortus DAF-12 nuclear receptor; HEK293 hcDAF-12 lit1-tk-luc reporter, luminescence; 0% DMSO, 100% Δ7-dafachronic acid; activation, % at 6.8 µM; hit rate 1.4% among 370,000; AID 652067;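 active means activation above the mean of all tested compounds plus 3 SD, cut at about 5.5% in these data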
SMARCA2 act conf: SMARCA2 activation, confirmation screen. hit rate 30% among 3,500. AID 652260. MG213 cells, MMTV-luciferase with dexamethasone, luminescence, overnight; MG213 cells expressing E1A, Rb sequestered; DMSO wells 0%, reference activator 100%. shares compounds with SMARCA2 act. activation, % at 9.1 µM;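 active means activation above its plate's cutoff, the mean activation of tested wells plus 3 SD, cut at about 7.9% in these data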
VP16 Luc act: GAL4-VP16 reporter activation counter-screen; HEK293 GAL4-VP16 pG5luc reporter, luciferase luminescence; scaled: DMSO wells 0%, SAHA wells 100%; hit rate 41% among 3,500; AID 686939; shares compounds with SMARCA2 act; activation, % at 9.1 µM;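 active means activation above the solvent-only control well mean plus 3 SD, averaged across control plates, cut at about 5.2% in these data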
Each line names hits and unclear results; the compound was inactive in the other large screens (follow-up assays come after a bar, where shown).

N#C/C(=C\c1ccccc1O)C(=O)Nc1cccnc1	none
NC(=O)C1CC(=O)N(c2ccc(OCc3c(F)cccc3Cl)cc2)C1 (centres undefined)	none
CC(NC(=O)COC(=O)c1ccc(N2CCCC2=O)cc1)c1ccc(F)cc1 (centres undefined)	SMARCA2 act 9.4 | SMARCA2 act conf inactive | VP16 Luc act inactive
CCN(CC)CCNC(=O)c1ccc(NCN2C(=O)NC(c3ccccc3)(c3ccccc3)C2=O)cc1	SMARCA2 act 8.0 (no result: DAX1 inh-1) | SMARCA2 act conf inactive | VP16 Luc act inactive
CN=C1S/C(=C\c2cc(C)n(-c3ccccc3F)c2C)C(=O)N1C	none
Cc1cc(S(=O)(=O)N2CCC3(CC2)OCCO3)c(C)cc1Cl	SMARCA2 act 12.4 | SMARCA2 act conf inactive | VP16 Luc act inactive
CC1(C(=O)NS(=O)(=O)c2ccccc2Cl)CCN1C(=O)Cc1cccs1 (centres undefined)	none (no result: DAX1 inh-1)
CCCCn1c(N)c(N(C(=O)CSc2nnnn2-c2ccc(C)cc2)C2CCCC2)c(=O)[nH]c1=O	none
Cc1cc(C)nc(Nc2nc(=O)c3ccccc3s2)n1	SMARCA2 act 8.8 | SMARCA2 act conf inactive | VP16 Luc act 14
COc1ccc(/C(N)=N/OC(=O)c2ccc([N+](=O)[O-])c(C)c2)cc1OC	none
O=C(OCC1CC(c2ccccc2Cl)=NO1)c1ccc(Br)cc1 (centres undefined)	SMARCA2 act 10.8 | SMARCA2 act conf inactive | VP16 Luc act inactive
Brc1cccc(Nc2nc(-c3cccnc3)cs2)c1	SMARCA2 act 8.6 | SMARCA2 act conf inactive | VP16 Luc act 6.0
COc1ccc(-c2ccnc(-c3ccc(O)cc3)n2)cc1	none
O=C(Cn1cccn1)c1ccccc1	none
Cc1nc(Cl)sc1C(=O)Nc1ccc(F)cc1	none
COc1ccc(C(=O)/C=C/c2ccc(OC)cc2OC)c(O)c1	none
Cc1cccc(C)c1NC(=O)c1c[nH]c2ccccc12	SMARCA2 act 13.4, hcDAF-12 act 6.2 | SMARCA2 act conf 8.7 | VP16 Luc act 9.4
Cc1cn(-c2cccnc2)c(C)c1CNC[C@H]1O[C@@H](n2cnc3c(N)ncnc32)[C@H](O)[C@@H]1O	none
O=[N+]([O-])c1ccc2[nH]c(=S)[nH]c2c1	SMARCA2 act 10.4 | SMARCA2 act conf 10.5 | VP16 Luc act inactive
CCc1ccc(CN(C)C(=O)C2CCC(=O)N(Cc3ccccn3)C2)cc1 (centres undefined)	none
COc1ccc(-c2nc(C#N)c(NCC3CCCO3)o2)cc1 (centres undefined)	SMARCA2 act 10 | SMARCA2 act conf 9.7 | VP16 Luc act inactive
Cc1csc2c(=O)sc(NC(=O)c3ccc(F)cc3Cl)nc12	SMARCA2 act 11 | SMARCA2 act conf inactive | VP16 Luc act inactive
CN(C)c1ccc(C=C2C=C(c3ccccc3)OC2=O)cc1	none
Cc1cc(C)cc(C(=O)NCC(=O)OCC(=O)N2CCCC2)c1	SMARCA2 act 8.5 | SMARCA2 act conf inactive | VP16 Luc act inactive
O=C(Oc1ccccc1/C=C\C(=O)c1cc2ccccc2o1)c1ccccc1	SMARCA2 act 8.7, hcDAF-12 act 6.2 | SMARCA2 act conf inactive | VP16 Luc act 9.6
O=C(NC1=NCCS1)c1ccccc1OCc1ccc(F)cc1	SMARCA2 act 10.4 | SMARCA2 act conf inactive | VP16 Luc act inactive
CCOc1ccc(OCC(=O)Nc2ccc(OC)cc2[N+](=O)[O-])cc1	none
O=C(Nc1ccc(Br)cc1Cl)c1cnccn1	SMARCA2 act 9.4 | SMARCA2 act conf 12 | VP16 Luc act inactive
Cc1cc(C)n(-c2cc(C(C)(C)C)nc3c(-c4ccc(Cl)cc4)cnn23)n1	none
CN(C)c1ccc(/C=N/NC(=O)c2ccccn2)cc1	ssDAF12 agonist 1.3, SMARCA2 act 8.0, hgDAF12 agonist 12 | SMARCA2 act conf inactive | VP16 Luc act 7.5
Cc1nnc(N/N=C/c2ccc(-c3ccccc3F)o2)n1N	SMARCA2 act 12 | SMARCA2 act conf inactive | VP16 Luc act 9.2
O=C(Nc1cccc(S(=O)(=O)N2CCOCC2)c1)c1ccc(=O)[nH]c1	none
CCOc1cc(S(=O)(=O)NCCc2ccc(OC)c(OC)c2)c(OCC)cc1-n1cnnn1	none
COc1ccc(CSc2nnc(SCc3ccccc3)s2)cc1	SMARCA2 act 8.7 (no result: DAX1 inh-1) | SMARCA2 act conf inactive | VP16 Luc act inactive
CCCCN([C@H](CO)C(C)C)S(=O)(=O)c1ccccc1Br	none
CC(=O)Nc1ccc2c(=O)n(-c3ccccc3)sc2c1	SMARCA2 act 9.8 | SMARCA2 act conf inactive | VP16 Luc act inactive
O=C(O)c1cccc2c1C(=O)N(c1ccccc1)C2	none
CS/C(=N\N(C)C(N)=O)c1ccccc1	SMARCA2 act 8.4 | SMARCA2 act conf inactive | VP16 Luc act inactive
CCOC(=O)C1CCCN(C(=O)c2ccc3oc(CCc4ccccc4)nc3c2)C1 (centres undefined)	none
CCN(CC)CCOc1nc(C)nc2c1oc1ccccc12	SMARCA2 act 8.5 | SMARCA2 act conf inactive | VP16 Luc act inactive
Cc1ccc(-c2noc(CN3CCOCC3)n2)cc1	none
O=C(CSc1nnc(-c2ccncc2)n1CC1CCCO1)Nc1cccc(O)c1 (centres undefined)	SMARCA2 act 8.3 | SMARCA2 act conf inactive | VP16 Luc act inactive
O=C(COC(=O)c1nc(Cl)c(Cl)c(Cl)c1Cl)c1ccc[nH]1	SMARCA2 act 9.3 | SMARCA2 act conf 20 | VP16 Luc act inactive
Cc1ccc(CSc2nnc(-c3ccc(NS(=O)(=O)c4ccccc4)cc3)o2)cc1	ssDAF12 agonist 1.7, SMARCA2 act 11 | SMARCA2 act conf inactive | VP16 Luc act inactive
S=C1NC[C@H](c2ccccc2)N1CC1CCCCC1	none
O=C(Nc1nnc(C(F)(F)F)s1)c1cccnc1	SMARCA2 act 9.0, hcDAF-12 act 5.6 | SMARCA2 act conf inactive | VP16 Luc act 9.3
CCC(=O)Nc1ccc2c(c1)OC[C@@H](C)N(C(=O)c1ccccn1)C[C@@H](C)[C@@H](OC)CN(C)C2=O	none (no result: DAX1 inh-1)
O=C(Nc1ccc2oc(-c3cccc4ccccc34)nc2c1)c1ncn[nH]1	none
O=C(OCCN1CCN(C2CN(Cc3cn(Cc4ccccc4Cl)nn3)S(=O)(=O)C2)CC1)c1cc2ccccc2o1 (centres undefined)	none (no result: DAX1 inh-1)
CC(=O)c1cnc2nc(SCc3ccccc3)nn2c1C	SMARCA2 act 11 | SMARCA2 act conf inactive | VP16 Luc act 10
